High-throughput results: PubChem BioAssay, Sanford-Burnham Center for Chemical Genomics
Shown are actives, neighbours in structure and some others; about 4.1% of the full set was active somewhere.
tim23-1 inh: growth inhibitors of tim23-1 mutant yeast, primary screen, luminescence, uHTS | S. cerevisiae tim23-1 growth, BacTiter-Glo luminescence, 24 h | inhibition, % at 20 µM | 1.3% of 330,000 active;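 active = growth inhibition of the mutant yeast at or above 50%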;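 also: temperature-sensitive mutant grown at 25 °C; plate controls were DMSO-treated mutant yeast for no effect and medium wells lacking yeast for full effect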
NALP3 yeast inh: NALP3 inflammasome inhibitors in reconstituted yeast, primary screen, luminescence, uHTS | Yeast reconstituted NLRP3/ASC/caspase-1, beta-gal luminescence, 24 h | inhibition, % at 10 µM | 0.39% of 330,000 active | AID 2825, 2010;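 active = inhibition of 50% or more; inactive = inhibition below 50%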;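 also: plate controls were induced DMSO wells for no effect and uninduced yeast grown without galactose for full effect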
NALP1 inh: NALP1 inflammasome inhibitors in reconstituted yeast, colorimetric, S. cerevisiae, triplicate retest | S. cerevisiae NALP1/ASC/caspase-1 growth, X-gal OD620, 72 h | inhibition, % at 10 µM | 0.61% of 280,000 active; in the data active = inhibition mostly above about 24%, no sharp cut-off; inactive = mostly below about 32%
TIM10 inh: growth inhibitors of isogenic TIM10 control yeast, primary screen, counter-screen for tim10-1 yeast inhibitor project, luminescence, uHTS. AID 463195, 2010. inhibition, % at 10 µM. 1.4% of 330,000 active. S. cerevisiae TIM10 strain growth, BacTiter-Glo luminescence, 24 h;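 active = inhibition of 40% or more at the single tested concentration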;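 also: wild-type TIM10 isogenic control strain grown at permissive 25 °C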
tim10-1 inh: growth inhibitors of tim10-1 mutant yeast, primary screen, luminescence, uHTS; S. cerevisiae tim10-1 ts strain growth, BacTiter-Glo, 24 h; inhibition, % at 20 µM; 2.2% of 330,000 active;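 active = inhibition of at least 40%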;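 also: mutant grown at 25 °C; 0% = DMSO wells with yeast and 100% = wells holding no yeast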
TIM10 conf: growth inhibitors of wild-type TIM10 yeast, confirmation, counter-screen for tim10-1 synthetic lethality project, single concentration, luminescence, S. cerevisiae; shares compounds with TIM10 inh; S. cerevisiae tim10 strain growth, BacTiter-Glo luminescence, 24 h; inhibition, % at 10 µM; 63% of 4,600 active;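 active = inhibition of yeast growth at or above a set limit in either of two replicates at 10 µM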;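 also: this counterscreen used the strain with wild-type TIM10; 0% = yeast with DMSO and 100% = medium wells lacking yeast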
tim23-1 confirm: tim23-1 mutant yeast growth inhibitors, confirmation, luminescence, single concentration | shares compounds with tim23-1 inh | S. cerevisiae tim23-1 growth, BacTiter-Glo luminescence, 24 h | inhibition, % at 20 µM | 83% of 4,400 active | AID 463218, 2010;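 active = inhibition above about 39% in either of two replicate wells at 20 µM, limit read from the data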;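 also: temperature-sensitive tim23-1 mutant grown at 25 °C; 0% = DMSO wells with yeast and 100% = medium wells without yeast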
Numbers without * were called inactive; x = not tested or not shown.

SMILES | tim23-1 inh | NALP3 yeast inh | NALP1 inh | TIM10 inh | tim10-1 inh | TIM10 conf | tim23-1 confirm
O=C(NC(=S)NC1CCCCCC1)c1cncc(Br)c1 | 51* | 22 | 10 | 44* | 34 | -1 | 42*
COc1cc2c(cc1OC)C(C1C(=O)CC(C)(C)CC1=O)N(C(=O)CCl)CC2 (stereo unspecified) | 8 | 4 | 26 | -7 | -2 | x | x
COc1cccc(OCc2cc(C(=O)N3CCN(C)C(c4ccccc4)C3)no2)c1 (stereo unspecified) | 53* | 21 | 14 | 41* | 39 | 50* | 48*
COc1ccc(-c2cnnc(N/N=C/c3ccc(O)c(OC)c3)n2)cc1 | 12 | 15 | 5 | 28 | 23 | x | x
Clc1ccc(-c2nnc(COc3ncnc4ccccc34)o2)cc1 | 32 | 30 | 10 | 11 | -6 | x | x
CCOC(=O)N1CCC2(CC1)C(C#N)=C(N)Oc1c2c(C)nn1-c1cccc(Cl)c1 | 58* | 13 | -7 | 44* | 31 | 30 | 58*
COc1cccc(/C=N/NC(=O)C(=O)Nc2ccccc2OC(F)(F)C(F)F)c1O | 54* | 17 | 10 | 45* | -2 | 56* | 61*
CCOC(=O)CS(=O)(=O)c1nc(-c2ccccc2)cc(C(F)(F)F)n1 | 64* | 29 | 31 | 44* | 38 | 55* | -41
CC1(c2ccccc2)ON(c2ccccc2C(F)(F)F)C1=O (stereo unspecified) | 62* | -4 | x | 54* | -33 | 65* | -13
CNC(=O)c1cc(NC(=O)CCn2nc(-c3ccccc3)c3ccccc3c2=O)ccc1OC | -1 | 17 | 13 | -3 | 2 | x | x
Cc1[nH]c2ccccc2c1N=Nc1ccccc1F | 72* | 22 | -11 | 50* | -18 | 55* | -51
COc1cc(/C=C2\CCC/C(=C\c3ccc(O)c(OC)c3)C2=O)ccc1O | 82* | 7 | -4 | 41* | 38 | 39* | 52*
COc1ccc(N2CCN(C(=O)CC3NC4CCCCC4NC3=O)CC2)cc1 (stereo unspecified) | 16 | -5 | 29 | -3 | 8 | x | x
CN(Cc1cccc(F)c1)C(=O)CNS(=O)(=O)c1ccc2ccccc2c1 | 3 | 14 | 4 | 5 | -9 | x | x
O=C(Nc1ccc2oc(-c3ccccc3F)nc2c1)c1ccccc1F | 61* | 47 | 5 | 55* | 7 | 60* | 79*
Brc1ccc(N=NNc2ccccc2)cc1 | 33 | 23 | 6 | 15 | 31 | x | x
Cc1ccc(N=Cc2cc(Cc3ccccc3Cl)cc([N+](=O)[O-])c2O)c(O)c1 | 40 | 20 | 7 | 52* | 36 | 34* | x
COCCCNC(=O)/C(C#N)=C/c1ccc(OCC(=O)O)c(OC)c1 | 2 | 7 | 14 | 10 | -4 | x | x
O=C(NCC(=O)N(c1ccccc1)C(C(=O)NC1CCCC1)c1cccnc1)c1cccs1 (stereo unspecified) | 10 | 9 | -6 | -10 | -12 | x | x
Cc1ccc(NC(=O)c2ccccc2)s1 | 55* | 3 | -6 | 58* | 26 | 38* | 74*
Clc1ccc(OCc2nc(-c3ccccn3)n[nH]2)cc1 | 48 | 25 | 26 | 14 | 21 | x | x
C#CCSc1nnc(C)c(C)n1 | -2 | 6 | x | -2 | -4 | x | x
O=C(Nc1ccc(N2CCN(C(=O)c3cccs3)CC2)cc1)c1ccccc1Cl | 6 | 18 | -3 | 15 | 19 | x | x
Oc1c(Br)cc(Br)cc1CNc1ccccn1 | 67* | 46 | -4 | 51* | 18 | 20 | 74*
O=C(Nc1cccc(-c2cc3ccccc3oc2=O)c1)c1ccc(Br)o1 | 56* | 26 | 15 | 43* | 39 | 47* | 62*
SMILES | tim23-1 inh | NALP3 yeast inh | NALP1 inh | TIM10 inh | tim10-1 inh | TIM10 conf | tim23-1 confirm
O=C(COC(=O)c1cncc(Br)c1)NC1CCCCC1 | 1 | 25 | -10 | -22 | -1 | x | x
Cc1ccc(C(=O)COC(=O)c2cn3ccccc3n2)cc1 | 57* | 27 | 5 | 48* | 20 | 42* | 69*
N#C/C(=C/c1cccc([N+](=O)[O-])c1)C(=O)Nc1ccccc1O | 73* | 17 | x | 42* | 32 | 40* | 57*
CSc1ccc(CN2CCc3c([nH]c4ccccc34)C2)cc1 | 9 | 13 | 31 | 33 | 15 | x | x
COc1cccc(NC(=O)N2CCN(c3nc(-c4cccc(OC)c4)cs3)CC2)c1 | 32 | 24 | x | 24 | 8 | x | x
O=C1Nc2ccc(Br)cc2/C1=C/C(=O)c1ccc2c(c1)OCO2 | 73* | 17 | x | 53* | 17 | 64* | -70
COc1ccc2oc(C(=O)CCC(=O)O)c(N)c2c1 | 7 | -5 | -11 | -4 | -8 | x | x
O=C1C2C3C=CC(C3)C2C(=O)N1c1ccccc1 (stereo unspecified) | -6 | 5 | 19 | 4 | 4 | x | x
COn1c(=O)c(-c2cccs2)[n+]([O-])c2ccccc21 | 52* | 22 | 0 | 43* | 36 | 1 | 64*
O=C(c1ccc([N+](=O)[O-])o1)N1CCc2ccccc2C1 | 59* | 21 | x | 73* | 38 | 73* | 35
O=C(/C=C/c1ccc(Cl)c(C(F)(F)F)c1)N1CCN(c2ccccn2)CC1 | 16 | 17 | 8 | 13 | 11 | x | x
COCC(=O)Nc1cc(C(=O)Nc2ccccc2)ccc1Cl | 54* | 21 | -10 | 42* | 31 | 47* | 71*
Cc1cc(NC(=O)c2ccco2)sc1C | 52* | 39 | x | 43* | 0 | 27 | 59*
CCOc1cc(/C=N/N=C/c2ccc(O)c(OCC)c2)ccc1O | 4 | -28 | 23 | 12 | 14 | x | x
CC(=O)Nc1ccc(/C=C2\CCc3ccccc3C2=O)cc1 | 61* | 30 | 24 | 41* | 34 | 36* | 46*
O=C(c1cc(C(=O)c2ccco2)cc(C(=O)c2ccco2)c1)c1ccco1 | -29 | 19 | 35 | -11 | 12 | x | x
COc1cc(/C=C2\C(C)=C(C#N)c3nc(N)c(C#N)c(C)c32)ccc1OCC(=O)O | 61* | 8 | -12 | 44* | 39 | 31* | 48*
Cc1cc(C)n(NC(=S)NC2CCCCC2)c(=O)c1C#N | 6 | 19 | 15 | 7 | 5 | x | x
Cc1n[nH]c(C)c1CCOc1ccc(C(C)C)cc1 | 43 | 2 | 21 | 49* | 36 | 30* | x
CC(C)c1ccc2c(c1)C1(NN=C(c3ccccc3)S1)C(=O)N2 (stereo unspecified) | 50* | 1 | -7 | 51* | 28 | 40* | 54*
O=C1/C(=C/c2cccs2)Cc2ccccc21 | 51* | 0 | 39 | 48* | 20 | -48 | 70*
